Experimental data published in the supplement of paper PMC3545927.
This is one part of the list. The true hit rate is not given.

B1: HC1476 (peptide)
chain: CAKKTPMGFSAGNASASA
B2: HC1675 (peptide)
chain: CAHEECSQHLAGNASASA
B3: HC99 (peptide)
chain: CAVVCQSMSYAGNASASA
B4: HC1468 (peptide)
chain: CAYSPGQRVEAGNASASA
B5: FS-471 (peptide)
chain: CAPCCRQRREAGNASASA
B6: FS-441 (peptide)
chain: CAHVQRQRREAGNASASA
B7: HC1217 (peptide)
chain: CAPCQVPSPEAGNASASA
B8: HC626 (peptide)
chain: CAGHYVQMVIAGNASASA
B9: HC2191 (peptide)
chain: CAEVDTSTWVAGNASASA
B10: HC773 (peptide)
chain: CAVAHLHAPTAGNASASA
B11: HC1383 (peptide)
chain: CAALSNSLLRAGNASASA
B12: FS-2335 (peptide)
chain: CARHKRMCQGAGNASASA
B13: FS-1954 (peptide)
chain: CARHKRKVFEAGNASASA
B14: FS-2678 (peptide)
chain: CARHKRETLKAGNASASA
B15: FS-2938 (peptide)
chain: CARHKRRSKFAGNASASA
B16: FS-2336 (peptide)
chain: CARHKRSLLRAGNASASA
B17: FS-2159 (peptide)
chain: CARNKRKVFSAGNASASA
B18: FS-1823 (peptide)
chain: CARHKRKQLPAGNASASA
B19: HC1318 (peptide)
chain: CAPLPPPKSPAGNASASA
B20: HC1421 (peptide)
chain: CAFGYGAKDVAGNASASA
B21: HC256 (peptide)
chain: CAAYQVRNSTAGNASASA
B22: HC1099 (peptide)
chain: CAEDLVNLLPAGNASASA
B23: HC2123 (peptide)
chain: CAEAVVCCSMAGNASASA
B24: FS-2675 (peptide)
chain: CARHGRDLYRAGNASASA
B25: FS-2557 (peptide)
chain: CARHYRNVFHAGNASASA
B26: FS-1895 (peptide)
chain: CARHKRVHSGAGNASASA
B27: FS-2143 (peptide)
chain: CARHKRVGTLAGNASASA
B28: FS-1824 (peptide)
chain: CARHKRWHFIAGNASASA
B29: FS-2023 (peptide)
chain: CARHKRTIPMAGNASASA
B30: FS-2942 (peptide)
chain: CARHQRTENIAGNASASA
B31: FS-1719 (peptide)
chain: CARHYRWALGAGNASASA
B32: FS-2027 (peptide)
chain: CARHYRSNSPAGNASASA
B33: FS-3254 (peptide)
chain: CARHKRIPPEAGNASASA
B34: HC33 (peptide)
chain: CAMEECEQHLAGNASASA
B35: HC2171 (peptide)
chain: CAEDVTSTWVAGNASASA
B36: HC2455 (peptide)
chain: CAEHEVPCHRAGNASASA
B37: FS-2513 (peptide)
chain: CARRARVTDAAGNASASA
B38: FS-2593 (peptide)
chain: CARRKKALEIAGNASASA
B39: FS-3050 (peptide)
chain: CARRKKSLSEAGNASASA
B40: FS-2777 (peptide)
chain: CARRKKSGRGAGNASASA
B41: HC1496 (peptide)
chain: CAVAIKSLTEAGNASASA
B42: FS-2512 (peptide)
chain: CARRARGADAAGNASASA
B43: FS-2514 (peptide)
chain: CARRKKSAPAAGNASASA
B44: FS-2368 (peptide)
chain: CARRARSAPAAGNASASA

Biological target: furin, P09958
Sequence (P09958 whole entry): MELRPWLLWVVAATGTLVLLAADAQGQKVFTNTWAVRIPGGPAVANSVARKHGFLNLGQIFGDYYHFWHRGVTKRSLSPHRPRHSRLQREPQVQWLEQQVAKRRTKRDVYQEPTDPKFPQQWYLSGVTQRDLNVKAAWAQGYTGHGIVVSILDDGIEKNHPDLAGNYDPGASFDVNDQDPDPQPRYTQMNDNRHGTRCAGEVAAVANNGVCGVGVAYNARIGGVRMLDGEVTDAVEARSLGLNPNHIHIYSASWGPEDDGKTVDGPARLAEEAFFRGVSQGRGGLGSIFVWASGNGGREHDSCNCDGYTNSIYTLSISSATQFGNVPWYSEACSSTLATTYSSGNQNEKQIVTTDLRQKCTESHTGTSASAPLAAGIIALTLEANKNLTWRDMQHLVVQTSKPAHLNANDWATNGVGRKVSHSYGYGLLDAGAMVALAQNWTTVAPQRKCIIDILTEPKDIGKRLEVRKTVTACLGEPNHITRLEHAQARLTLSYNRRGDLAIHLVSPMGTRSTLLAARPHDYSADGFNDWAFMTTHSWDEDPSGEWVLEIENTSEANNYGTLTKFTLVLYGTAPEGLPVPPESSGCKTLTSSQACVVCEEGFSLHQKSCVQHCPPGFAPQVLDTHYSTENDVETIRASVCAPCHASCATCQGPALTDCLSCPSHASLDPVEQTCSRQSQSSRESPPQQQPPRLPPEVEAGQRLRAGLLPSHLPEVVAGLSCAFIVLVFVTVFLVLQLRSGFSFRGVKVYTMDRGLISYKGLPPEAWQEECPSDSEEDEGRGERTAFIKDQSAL
Experiment: furin cleavage Z-score vs untreated control; higher = more cleavage, active = 3.5 or more, inactive = 1 or less, 8 variable residues between constant flanks
Procedure, shortened: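 To give the cleavage Z-score, log read counts were set against furin-free reactions, lowess-adjusted and scaled by median absolute deviation. These counts came from PCR adapter-tagged, sequenced DNA released when purified furin cut 8-mer peptides fused to a cDNA oligonucleotide and held on magnetic beads by their N-terminus. Digests were 0.01 ml, 1:10 enzyme:substrate, in 50 mM HEPES pH 7.5 with CaCl2 and NaCl, for 7.5, 15 or 30 min.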

Sequence | furin cleavage Z-score (7.5 min) | furin cleavage Z-score (15 min) | furin cleavage Z-score (30 min)
B1 | -0.403 (inactive) | 1.01 | -1.33 (inactive)
B2 | -0.578 (inactive) | 0.64 (inactive) | 1.48
B3 | 0.407 (inactive) | 0.993 (inactive) | 0.767 (inactive)
B4 | -0.672 (inactive) | 1.68 | -1.81 (inactive)
B5 | 10.1 (active) | 8.7 (active) | 8.83 (active)
B6 | 12.3 (active) | 12.8 (active) | 9.16 (active)
B7 | 0.307 (inactive) | -0.147 (inactive) | 0.789 (inactive)
B8 | -0.996 (inactive) | -0.792 (inactive) | 0.151 (inactive)
B9 | -0.604 (inactive) | -1.24 (inactive) | 0.933 (inactive)
B10 | -0.671 (inactive) | -1.87 (inactive) | -0.0272 (inactive)
B11 | -1.04 (inactive) | 0.165 (inactive) | 0.485 (inactive)
B12 | 1.23 | 0.787 (inactive) | 3.08
B13 | 0.591 (inactive) | 1.75 | 4.34 (active)
B14 | 8.31 (active) | 10.5 (active) | 9.25 (active)
B15 | 1.38 | 2.52 | 5.2 (active)
B16 | 3.75 (active) | 5.3 (active) | 6.44 (active)
B17 | 0.528 (inactive) | 1.39 | 3.14
B18 | 1.11 | -0.015 (inactive) | 2.17
B19 | -0.389 (inactive) | 0.488 (inactive) | -0.355 (inactive)
B20 | 0.651 (inactive) | 1.8 | 1.24
B21 | -0.996 (inactive) | -1.12 (inactive) | -0.888 (inactive)
B22 | 0.711 (inactive) | 1.96 | 0.196 (inactive)

Sequence | furin cleavage Z-score (7.5 min) | furin cleavage Z-score (15 min) | furin cleavage Z-score (30 min)
B23 | -0.484 (inactive) | 0.759 (inactive) | 0.473 (inactive)
B24 | 1.82 | 4.66 (active) | 6.11 (active)
B25 | 1.27 | 2.18 | 5.01 (active)
B26 | -1.2 (inactive) | -0.376 (inactive) | -0.241 (inactive)
B27 | 0.0898 (inactive) | 0.0513 (inactive) | 2.38
B28 | 2.19 | 2.25 | 4.89 (active)
B29 | 6.33 (active) | 8.53 (active) | 8.43 (active)
B30 | -1.07 (inactive) | -2.42 (inactive) | -0.236 (inactive)
B31 | -0.124 (inactive) | 3.28 | 3.44
B32 | 1.06 | -1.02 (inactive) | -0.217 (inactive)
B33 | 0.983 (inactive) | 0.356 (inactive) | 0.464 (inactive)
B34 | -0.264 (inactive) | 1.94 | 0.732 (inactive)
B35 | 0.61 (inactive) | -0.472 (inactive) | 0.123 (inactive)
B36 | 0.493 (inactive) | 1.57 | 2.02
B37 | 0.594 (inactive) | 0.414 (inactive) | 0.64 (inactive)
B38 | 0.898 (inactive) | 1.66 | 1.58
B39 | 4.99 (active) | 7.01 (active) | 7.62 (active)
B40 | 0.0968 (inactive) | 0.171 (inactive) | 1.92
B41 | 0.199 (inactive) | 0.138 (inactive) | 0.903 (inactive)
B42 | 2.72 | 3.57 (active) | 4.42 (active)
B43 | 4.51 (active) | 6.24 (active) | 5.54 (active)
B44 | 10.3 (active) | 10.4 (active) | 8.53 (active)
